Assay results from PubChem BioAssay.
Results with a measured potency or affinity are listed apart. Results filed as inconclusive are left out. The source made the active and inactive calls. Unless noted, how the calls were made is not given here.

Legend:
[1] = RMG-1 ovarian cancer cell viability loss – cherry-pick, dose response (AID 687029;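 active means signal drop whose fitted half-maximal concentration is at most twice the top valid dose, in every test run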;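 further: cells exposed to compound for 96 hours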)
[2] = IOSE-T80 viability loss, PAX8-independent line – cell-based, cherry-pick, selectivity assay for PAX8 inhibitor project, dose response (AID 687032;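 active means fitted half-maximal concentration for viability loss no higher than twice the top valid dose, in every repeat run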;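 further: cells exposed to compound for 96 h before reading; 0% = neutral control wells and -100% = 2 µM mitoxantrone kill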)
[3] = CMV-driven luciferase expression suppression in HEK293 – cell-based, luminescence, dry powder, counter-screen for Pax8 inhibitor project, dose response (AID 743020;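 active means signal-lowering compounds whose fitted half-maximal concentration is at or below twice the top tested dose in every run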;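 further: HEK293 cells stably expressing the CMV luciferase reporter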)
[4] = general cell-killing toxicity readout – plate reader, dry powder samples, cytotoxicity control for PAX8 inhibitor project, dose response (AID 743021)
[5] = IGROV1 cell killing – plate reader, dry powder samples, PAX8 inhibitor project, dose response (AID 743043);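 further: more negative means fewer viable cells or more cytotoxicity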
[6] = OVCAR-3 cell viability loss – plate reader, dry powder samples, PAX8 inhibitor project, dose response (AID 743044); conditions: max activity: at 35 µM, hits give low values unless noted
[7] = toxicity toward immortalized ovarian surface epithelium – cell-based, plate reader, dry powder samples, cytotoxicity control for PAX8 inhibitor project, dose response (AID 743045);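 further: 0% = neutral control median and -100% = positive control median; more negative values mean more cell killing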
[8] = A2780 cell killing – plate reader, dry powder samples, cytotoxicity control, dose response (AID 743046);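 further: 0% = neutral control wells and -100% = cytotoxic reference compound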
[9] = OVCAR8 cell viability loss – plate reader, dry powder samples, PAX8 project, dose response (AID 743197)

C[C@@H]1CCCCO[C@H](CN(C)C(=O)Nc2ccc(C(F)(F)F)cc2)[C@H](C)CN([C@@H](C)CO)C(=O)c2cc(NS(=O)(=O)c3ccc(Cl)cc3)ccc2O1
inactive: outcome [1] | outcome [2] | outcome [3] | outcome [4] | outcome [5] | max activity [6] -7.31% | outcome [7] | outcome [8] | outcome [9]

CCCC(=O)Nc1ccc2c(c1)C(=O)N(C)C[C@@H](OC)[C@H](C)CN(Cc1ccc(-c3ccccn3)cc1)[C@H](C)CO2
inactive: outcome [1] | outcome [2] | outcome [3] | outcome [4] | outcome [5] | max activity [6] 8.7% [at 0.5 µM, hits give low values] | outcome [7] | outcome [8] | outcome [9]

C[C@@H]1CN([C@@H](C)CO)C(=O)Cc2cc(N(C)C)ccc2O[C@H]1CN(C)Cc1ccc(Oc2ccccc2)cc1
inactive: outcome [1] | outcome [2] | outcome [3] | outcome [4] | outcome [5] | max activity [6] -11.3% [at 4.2 µM, hits give low values] | outcome [7] | outcome [8] | outcome [9]

C[C@@H]1CCCCO[C@H](CN(C)S(=O)(=O)c2ccc(Cl)cc2)[C@@H](C)CN([C@@H](C)CO)C(=O)c2cc(NC(=O)CCC(F)(F)F)ccc2O1
inactive: outcome [1] | outcome [2] | outcome [3] | outcome [4] | outcome [5] | max activity [6] 17.2% [at 2.1 µM, hits give low values] | outcome [7] | outcome [8] | outcome [9]

COc1cccc(-c2ccc3c(c2)[C@@H]2[C@@H](CCN2C(=O)NC2CCCCC2)[C@H](CO)N3C)c1
inactive: outcome [1] | outcome [2] | outcome [3] | outcome [4] | outcome [5] | max activity [6] -16.7% [at 2.1 µM, hits give low values] | outcome [7] | outcome [8] | outcome [9]

Cc1ccc(S(=O)(=O)Nc2ccc3c(c2)CC(=O)N([C@H](C)CO)C[C@H](C)[C@@H](CN(C)Cc2ccc(Cl)c(Cl)c2)O3)cc1
inactive: outcome [1] | outcome [2] | outcome [3] | outcome [4] | outcome [5] | max activity [6] 29.2% [at 0.26 µM, hits give low values] | outcome [7] | outcome [8] | outcome [9]

C[C@@H]1CCCCO[C@@H](CN(C)C(=O)Nc2ccccc2)[C@H](C)CN([C@H](C)CO)C(=O)c2cc(NC(=O)Nc3ccc(C(F)(F)F)cc3)ccc2O1
inactive: outcome [1] | outcome [2] | activity change, negative = inhibition [3] 5.92% [at 8 µM] | outcome [4] | outcome [5] | max activity [6] 33.8% [at 16 µM, hits give low values] | outcome [7] | outcome [8] | outcome [9]

Cc1ccc(S(=O)(=O)Nc2ccc3c(c2)C(=O)N([C@H](C)CO)C[C@H](C)[C@H](CN(C)C(=O)c2ccccc2)OCCCC[C@H](C)O3)cc1
inactive: outcome [1] | outcome [2] | outcome [3] | outcome [4] | outcome [5] | max activity [6] -23.6% | outcome [7] | outcome [8] | outcome [9]

C[C@@H]1CN([C@@H](C)CO)C(=O)c2c(c3ccccc3n2C)-c2ccccc2CO[C@H]1CN(C)C(=O)Nc1ccc2c(c1)OCO2
inactive: outcome [1] | outcome [2] | outcome [3] | outcome [4] | outcome [5] | max activity [6] -21.8% [at 16 µM, hits give low values] | outcome [7] | outcome [8] | outcome [9]

C[C@H]1CCCCO[C@@H](CN(C)C(=O)NC2CCCCC2)[C@@H](C)CN([C@@H](C)CO)C(=O)c2cc(NC(=O)Nc3ccc(C(F)(F)F)cc3)ccc2O1
inactive: outcome [1] | outcome [2] | outcome [3] | outcome [4] | outcome [5] | max activity [6] 10.8% [at 2.1 µM, hits give low values] | outcome [7] | outcome [8] | outcome [9]

C[C@@H]1CCCCO[C@H](CN(C)S(=O)(=O)c2cccs2)[C@H](C)CN([C@@H](C)CO)C(=O)c2cc(NC(=O)CCC(F)(F)F)ccc2O1
inactive: outcome [1] | outcome [2] | outcome [3] | outcome [4] | outcome [5] | max activity [6] -17.7% | outcome [7] | outcome [8] | outcome [9]

Cc1ccc(S(=O)(=O)N(C)C[C@H]2Oc3ccc(NC(=O)Nc4ccc(C(F)(F)F)cc4)cc3CC(=O)N([C@H](C)CO)C[C@@H]2C)cc1
inactive: outcome [1] | outcome [2] | outcome [3] | outcome [4] | outcome [5] | max activity [6] 49.2% [at 16 µM, hits give low values] | outcome [7] | outcome [8] | outcome [9]

C[C@@H]1CN([C@@H](C)CO)S(=O)(=O)c2ccc(C#Cc3ccc(F)cc3)cc2O[C@H]1CN(C)C(=O)NC1CCCCC1
inactive: outcome [1] | outcome [2] | outcome [3] | outcome [4] | outcome [5] | max activity [6] -9.84% | outcome [7] | outcome [8] | outcome [9]

C[C@@H]1CCCCO[C@@H](CN(C)Cc2ccc(Cl)c(Cl)c2)[C@H](C)CN([C@H](C)CO)C(=O)c2cc(NS(=O)(=O)c3ccccc3)ccc2O1
inactive: outcome [1] | outcome [2] | outcome [3] | outcome [4] | outcome [5] | max activity [6] 8.76% [at 1.95 µM, hits give low values] | outcome [7] | outcome [8] | outcome [9]

C[C@H]1CN([C@@H](C)CO)C(=O)c2c(c3ccccc3n2C)-c2ccccc2CO[C@@H]1CN(C)Cc1ccc(-c2ccccc2)cc1
inactive: outcome [1] | outcome [2] | outcome [3] | outcome [4] | outcome [5] | max activity [6] 59% [at 30 µM, hits give low values] | outcome [7] | outcome [8] | outcome [9]

O=C(Nc1cccc(F)c1)N[C@@H]1CC[C@@H](CCNS(=O)(=O)c2cccc(Cl)c2)O[C@@H]1CO
inactive: outcome [1] | outcome [2] | outcome [3] | outcome [4] | outcome [5] | max activity [6] -20.4% [at 0.5 µM, hits give low values] | outcome [7] | outcome [8] | outcome [9]

C[C@H](CO)N1C[C@H](C)[C@H](CN(C)Cc2ccc(Cl)c(Cl)c2)Oc2c(NS(=O)(=O)c3ccc(Cl)cc3)cccc2C1=O
inactive: outcome [1] | outcome [2] | outcome [3] | outcome [4] | outcome [5] | max activity [6] 53.6% | outcome [7] | outcome [8] | outcome [9]

C[C@H]1CCCCO[C@H](CN(C)C(=O)Nc2ccc(C(F)(F)F)cc2)[C@@H](C)CN([C@@H](C)CO)C(=O)c2cc(NC(=O)c3ccncc3)ccc2O1
inactive: outcome [1] | outcome [2] | outcome [3] | outcome [4] | outcome [5] | max activity [6] -23.2% [at 0.26 µM, hits give low values] | outcome [7] | outcome [8] | outcome [9]

C[C@H](CO)N1C[C@H](C)[C@@H](CN(C)Cc2ccc(Oc3ccccc3)cc2)OCc2ccccc2-c2c(n(C)c3ccccc23)C1=O
inactive: outcome [1] | outcome [2] | outcome [3] | outcome [4] | outcome [5] | max activity [6] 1.33% | outcome [7] | outcome [8] | outcome [9]

C[C@H](O)C#Cc1ccc2c(c1)O[C@H](CN(C)Cc1ccc(-c3ccccc3)cc1)[C@@H](C)CN([C@H](C)CO)S2(=O)=O
inactive: outcome [1] | outcome [2] | outcome [3] | outcome [4] | outcome [5] | max activity [6] 15.2% [at 16 µM, hits give low values] | outcome [7] | outcome [8] | outcome [9]

COc1ccccc1-c1ccc2c(c1)[C@H]1[C@H](CCN1S(=O)(=O)c1ccccc1F)[C@H](CO)N2
inactive: outcome [1] | outcome [2] | outcome [3] | outcome [4] | outcome [5] | max activity [6] -17.4% | outcome [7] | outcome [8] | outcome [9]

COc1ccc(S(=O)(=O)Nc2ccc3c(c2)C(=O)N([C@@H](C)CO)C[C@H](C)[C@H](CN(C)Cc2ccc(C(F)(F)F)cc2)OCCCC[C@@H](C)O3)cc1
inactive: outcome [1] | outcome [2] | outcome [3] | outcome [4] | outcome [5] | max activity [6] 26.1% | outcome [7] | outcome [8] | outcome [9]

Cc1ccc(S(=O)(=O)Nc2ccc3c(c2)C(=O)N([C@@H](C)CO)C[C@@H](C)[C@@H](CN(C)Cc2ccc(C(F)(F)F)cc2)OCCCC[C@@H](C)O3)cc1
inactive: outcome [1] | outcome [2] | outcome [3] | outcome [4] | outcome [5] | max activity [6] -26.4% [at 8 µM, hits give low values] | outcome [7] | outcome [8] | outcome [9]

C[C@H](CO)N1C[C@H](C)[C@H](CN(C)Cc2ccc3c(c2)OCO3)OCCCC[C@H](C)Oc2ccc(NS(=O)(=O)c3ccc(Cl)cc3)cc2C1=O
inactive: outcome [1] | outcome [2] | outcome [3] | outcome [4] | outcome [5] | max activity [6] 2.84% | outcome [7] | outcome [8] | outcome [9]

C[C@@H]1CN([C@H](C)CO)C(=O)c2cc(NC(=O)Nc3ccc(C(F)(F)F)cc3)ccc2O[C@@H](C)CCCCO[C@H]1CN(C)C(=O)Nc1ccc(F)cc1
inactive: outcome [1] | outcome [2] | outcome [3] | outcome [4] | outcome [5] | max activity [6] -1.73% | outcome [7] | outcome [8] | outcome [9]

C[C@@H]1CCCCO[C@H](CN(C)S(=O)(=O)c2ccc(Cl)cc2)[C@@H](C)CN([C@@H](C)CO)C(=O)c2cc(NC(=O)Nc3ccc(C(F)(F)F)cc3)ccc2O1
inactive: outcome [1] | outcome [2] | outcome [3] | outcome [4] | outcome [5] | max activity [6] 9.63% [at 2.1 µM, hits give low values] | outcome [7] | outcome [8] | outcome [9]

O=C(C[C@H]1CC[C@H]2[C@@H](COC[C@@H](O)CN2Cc2ccc(F)cc2)O1)NCc1ccccc1Cl
inactive: outcome [1] | outcome [2] | outcome [3] | outcome [4] | outcome [5] | max activity [6] -7.1% | outcome [7] | outcome [8] | outcome [9]

C[C@H](CO)N1C[C@H](C)[C@H](CN(C)C(=O)NC2CCCCC2)Oc2cc(C#Cc3ccc(F)cc3)ccc2S1(=O)=O
inactive: outcome [1] | outcome [2] | outcome [3] | outcome [4] | outcome [5] | max activity [6] -20.7% | outcome [7] | outcome [8] | outcome [9]
